Data published in PubChem BioAssay (NCATS).
Records with an inconclusive call do not appear. The source made the active and inactive calls. Calls come from the whole dose curve; as a rule, active = well fitted inhibition curve with a large enough effect; inconclusive = small, poorly fitted or top-dose-only effect; inactive = flat fitted curve, though single readings scatter.

Tested on: astro (control astrocytes)
Assay: Drug repurposing screens with cells derived from glioblastoma tumor samples (AID 1345199); note: nearly all actives have a fitted effect of over 40% in size
Conditions: viability, ATP luminescence, 48 h; series mostly up to 45.9 µM; activity, negative = cell killing: at the top concentration
Experimental: CD133+ cells were isolated from GBM patient biopsies and cultured as neurospheres. Neurospheres from four patients were used to screen the NCATS pharmaceutical collection (NPC) library of approved drugs and bioactive compounds. […] The neurospheres were incubated with drugs for 48 hours in 1536-well format, then assayed with an ATP content cell viability assay. […] These hits were cherry picked to confirm activity in the four original GBM lines screened plus three other slower growing GMB lines (unable to yield enough cells for a full primary screen). Variable activities of the confirmed primary hits in the different GBM patient lines were observed. The patient line 206 responded to the greatest number of compounds and line 923 responded to the least amount of active compounds.
% is set by controls: 0 for no effect and ±100 for the full control effect; potency is the fitted concentration of half-maximal effect.

Structure (SMILES)	activity, negative = cell killing	Potency
COc1c2c(cc3c1OCO3)CCN(C)C2	-13.1% [at 21.2 µM] (inactive)	–
O=C1CN=C(c2ccccc2)c2cc([N+](=O)[O-])ccc2N1	-19.2% (inactive)	–
O=C1Nc2ccc(Cl)cc2C(c2ccccc2Cl)=NC1O (stereo not given)	-5.65% (inactive)	–
CC(C)(C)NCC(O)c1cc(Cl)c(N)c(C(F)(F)F)c1 (stereo not given)	-17.2% (inactive)	–
Nc1nc(N)nc(NC2CC2)n1	-17.1% (inactive)	–
CNC(C)(C)Cc1ccccc1	-9.35% [at 21.2 µM] (inactive)	–
CN1C(=O)CCS(=O)(=O)C1c1ccc(Cl)cc1 (stereo not given)	–	inactive
CC(C)c1cccc(C(C)C)c1O	-22.4% (inactive)	–
CN[C@@H](C)Cc1ccccc1	-13.6% [at 91.6 µM] (inactive)	–
Nc1ccccc1C(=O)O	-7.13% (inactive)	–
CN1C(=O)C(O)N=C(c2ccccc2)c2cc(Cl)ccc21 (stereo not given)	-18% (inactive)	–
CC1(C)C(C=C(Cl)Cl)C1C(=O)OC(C#N)c1cccc(Oc2ccccc2)c1 (stereo not given)	-15.8% (inactive)	–
CCN[C@@H](C)Cc1ccccc1	-0.993% [at 108 µM] (inactive)	–
CCN(CC)CCc1c[nH]c2ccccc12	-14.5% [at 108 µM] (inactive)	–
CC(=O)NC1CCSC1=O (stereo not given)	–	inactive
CN1C[C@H](C(=O)N[C@]2(C)O[C@@]3(O)[C@@H]4CCCN4C(=O)[C@H](Cc4ccccc4)N3C2=O)C=C2c3cccc4[nH]cc(c34)C[C@H]21	-8.83% (inactive)	–
CCCCCCC(=O)CCCCCC/C=C/C[C@@H](O)[C@H](O)[C@@](N)(CO)C(=O)O	–	inactive
C[C@H]1[C@@H]2Cc3ccc(O)cc3[C@@]1(C)CCN2C	-9.02% [at 231 µM] (inactive)	–
CC(C)N(CCC(C(N)=O)(c1ccccc1)c1ccccn1)C(C)C (stereo not given)	-13.3% (inactive)	–
CCCCC/C=C\C/C=C\C/C=C\C/C=C\CCCC(=O)NCC(=O)O	0.313% [at 4.17 µM] (inactive)	–

Structure (SMILES)	activity, negative = cell killing	Potency
Clc1cccc(SC2CCNCC2)n1	–	35.5 µM (active)
CC(NC(C)(C)C)C(=O)c1cccc(Cl)c1 (stereo not given)	-13.6% (inactive)	–
COc1cc(OC)c(OC)cc1C=O	1.14% [at 91.6 µM] (inactive)	–
COC(=O)C(Cl)C(=O)OC	-11.7% (inactive)	–
[N-]=[N+]=CC(=O)OC[C@H](N)C(=O)O	-17.6% (inactive)	–
COc1ccc2c(c1OC)C(=O)O[C@H]2[C@@H]1c2cc3c(cc2CCN1C)OCO3	-14.1% (inactive)	–
CN1C(=O)CC(=O)N(c2ccccc2)c2cc(Cl)ccc21	-5.82% (inactive)	–
CCCCCN(C)CCC(O)(P(=O)(O)O)P(=O)(O)O	7.56% (inactive)	–
O=C(CCCN1CCC2(CC1)C(=O)NCN2c1ccccc1)c1ccc(F)cc1	-21.1% (inactive)	–
C[C@]1(O)CC[C@H]2[C@@H]3CCC4=CC(=O)CC[C@]4(C)[C@@]3(F)[C@@H](O)C[C@@]21C	-4.95% (inactive)	–
COc1cc(CCN)cc(OC)c1OC	3.29% [at 108 µM] (inactive)	–
NNc1ccccc1	-14.5% (inactive)	–
CCN[C@@H](C)Cc1cccc(C(F)(F)F)c1	-0.222% [at 91.6 µM] (inactive)	–
C=CCC1([C@H](C)CCC)C(=O)NC(=O)NC1=O	-26.7% [at 91.6 µM] (inactive)	–
COc1cccc([C@@]2(O)CCCC[C@@H]2CN(C)C)c1	-18% (inactive)	–
Oc1ccc(Cl)cc1	-13% (inactive)	–
CN(C)CCc1c[nH]c2cccc(OP(=O)(O)O)c12	-0.323% [at 91.6 µM] (inactive)	–
Cc1ncsc1CCCl	-9.62% (inactive)	–
COC(=O)C(c1ccccc1)C1CCCCN1 (stereo not given)	-10% (inactive)	–
O=C1c2ccccc2C(=O)c2ccccc21	-11.2% (inactive)	–
